# Assay results as given in PMC5540273 (PLoS ONE, 2017).
# Read-outs that look alike come from different tables or passages of the source.
# Assays:
# DAPK1 = details: concentration: 1 μM, replicates: in singlicate; n = 1
# DAPK2 = details: concentration: 1 μM, replicates: in singlicate; n = 1
# DAPK3 = details: concentration: 1 μM, replicates: in singlicate; n = 1
# DCAMKL1 = system: T1, DCAMKL1; details: concentration: 1 μM, replicates: in singlicate; n = 1
# T1 construct: gene DCLK1
# DCAMKL2 = system: T2, DCAMKL2; details: concentration: 1 μM, replicates: in singlicate; n = 1
# T2 construct: gene DCLK2
# DCAMKL3 = system: T3, DCAMKL3; details: concentration: 1 μM, replicates: in singlicate; n = 1
# T3 construct: gene DCLK3
# DDR1 = details: concentration: 1 μM, replicates: in singlicate; n = 1
# DDR2 = details: concentration: 1 μM, replicates: in singlicate; n = 1
# DLK = system: T4, DLK; details: concentration: 1 μM, replicates: in singlicate; n = 1
# T4 construct: gene MAP3K12
# DMPK2 = system: T5, DMPK2; details: concentration: 1 μM, replicates: in singlicate; n = 1
# T5 construct: gene CDC42BPG
# DMPK = details: concentration: 1 μM, replicates: in singlicate; n = 1
# DRAK1 = system: T6, DRAK1; details: concentration: 1 μM, replicates: in singlicate; n = 1
# T6 construct: gene STK17A
# DRAK2 = system: T7, DRAK2; details: concentration: 1 μM, replicates: in singlicate; n = 1
# T7 construct: gene STK17B
# DYRK1A = details: concentration: 1 μM, replicates: in singlicate; n = 1
# DYRK1B = details: n = 1
# DYRK2 = details: concentration: 1 μM, replicates: in singlicate; n = 1
# EGFR = details: concentration: 1 μM, replicates: in singlicate; n = 1
# EIF2AK1 = details: concentration: 1 μM, replicates: in singlicate; n = 1
# EPHA1 = details: concentration: 1 μM, replicates: in singlicate; n = 1
# EPHA2 = details: concentration: 1 μM, replicates: in singlicate; n = 1
# [1] = concentration: 1 μM, replicates: in singlicate
# 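Also: KINOMEscan kinase panel screen.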
smiles,measurement,setting,value
NS(=O)(=O)CCc1cccc(Nc2nccc(-c3c(-c4cccc(NC(=O)c5c(F)cccc5F)c4)nn4ccccc34)n2)c1 [GSK336735],%Inh,DAPK1,0%
same,%Inh,DAPK2,0%
same,%Inh,DAPK3,0%
same,%Inh,DCAMKL1,13%
same,%Inh,DCAMKL2,23%
same,%Inh,DCAMKL3,15%
same,%Inh,DDR1,100%
same,%Inh,DDR2,94.9%
same,%Inh,DLK,59%
same,%Inh,DMPK2,100%
same,%Inh,DMPK,11%
same,%Inh,DRAK1,4%
same,%Inh,DRAK2,12%
same,%Inh,DYRK1A,20%
same,%Inh,DYRK1B; [1],0%
same,%Inh,DYRK2,12%
same,%Inh,EGFR,100%
same,%Inh,EIF2AK1,0%
same,%Inh,EPHA1,69%
same,%Inh,EPHA2,71%
Fc1ccc(-c2nn3c(OCC(F)(F)F)cccc3c2-c2ccncc2)cc1 [GW514784],%Inh,DAPK1,0%
same,%Inh,DAPK2,0%
same,%Inh,DAPK3,0%
same,%Inh,DCAMKL1,0%
same,%Inh,DCAMKL2,0%
same,%Inh,DCAMKL3,36%
same,%Inh,DDR1,80%
same,%Inh,DDR2,81%
same,%Inh,DLK,40%
same,%Inh,DMPK2,95.3%
same,%Inh,DMPK,0%
same,%Inh,DRAK1,18%
same,%Inh,DRAK2,0%
same,%Inh,DYRK1A,3%
same,%Inh,DYRK1B; [1],0%
same,%Inh,DYRK2,10%
same,%Inh,EGFR,20%
same,%Inh,EIF2AK1,0%
same,%Inh,EPHA1,8%
same,%Inh,EPHA2,7%
CNc1ncnc2[nH]ncc12 [SKF-18355],%Inh,DAPK1,7%
same,%Inh,DAPK2,0%
same,%Inh,DAPK3,0%
same,%Inh,DCAMKL1,33%
same,%Inh,DCAMKL2,15%
same,%Inh,DCAMKL3,0%
same,%Inh,DDR1,0%
same,%Inh,DDR2,64%
same,%Inh,DLK,11%
same,%Inh,DMPK2,0%
same,%Inh,DMPK,0%
same,%Inh,DRAK1,10%
same,%Inh,DRAK2,0%
same,%Inh,DYRK1A,0%
same,%Inh,DYRK1B; [1],0%
same,%Inh,DYRK2,37%
same,%Inh,EGFR,0%
same,%Inh,EIF2AK1,0%
same,%Inh,EPHA1,0%
same,%Inh,EPHA2,0%
CN1c2ccc(CNc3ccc(F)cc3)cc2-c2c(cnn2C)S1(=O)=O,%Inh,DAPK1,11%
same,%Inh,DAPK2,0%
same,%Inh,DAPK3,0%
same,%Inh,DCAMKL1,14%
same,%Inh,DCAMKL2,0%
same,%Inh,DCAMKL3,0%
same,%Inh,DDR1,4%
same,%Inh,DDR2,35%
same,%Inh,DLK,0%
same,%Inh,DMPK2,0%
same,%Inh,DMPK,1%
same,%Inh,DRAK1,0%
same,%Inh,DRAK2,0%
same,%Inh,DYRK1A,0%
same,%Inh,DYRK1B; [1],0%
same,%Inh,DYRK2,0%
same,%Inh,EGFR,0%
same,%Inh,EIF2AK1,0%
same,%Inh,EPHA1,0%
same,%Inh,EPHA2,9%
O=c1cc(N2CCOCC2)nc2n(Cc3cccc(Cl)c3Cl)c(C3CC3)nn12 [GSK2358994],%Inh,DAPK1,26%
same,%Inh,DAPK2,12%
same,%Inh,DAPK3,6%
same,%Inh,DCAMKL1,0%
same,%Inh,DCAMKL2,7%
same,%Inh,DCAMKL3,17%
same,%Inh,DDR1,21%
same,%Inh,DDR2,0%
same,%Inh,DLK,0%
same,%Inh,DMPK2,0%
same,%Inh,DMPK,0%
same,%Inh,DRAK1,11%
same,%Inh,DRAK2,9%
same,%Inh,DYRK1A,2%
same,%Inh,DYRK1B; 1 µM,0%
same,%Inh,DYRK2,1%
same,%Inh,EGFR,0%
same,%Inh,EIF2AK1,0%
same,%Inh,EPHA1,7%
same,%Inh,EPHA2,0%
Cc1nnc(-c2ccc(C)c(-c3ccc(C(=O)Nc4ccc(NS(C)(=O)=O)cc4)cc3)c2)o1 [GW702865],%Inh,DAPK1,8%
same,%Inh,DAPK2,3%
same,%Inh,DAPK3,18%
same,%Inh,DCAMKL1,8%
same,%Inh,DCAMKL2,0%
same,%Inh,DCAMKL3,0%
same,%Inh,DDR1,0%
same,%Inh,DDR2,46%
same,%Inh,DLK,0%
same,%Inh,DMPK2,0%
same,%Inh,DMPK,0%
same,%Inh,DRAK1,0%
same,%Inh,DRAK2,0%
same,%Inh,DYRK1A,0%
same,%Inh,DYRK1B; [1],1%
same,%Inh,DYRK2,0%
same,%Inh,EGFR,13%
same,%Inh,EIF2AK1,0%
same,%Inh,EPHA1,0%
same,%Inh,EPHA2,16%
CCc1nc(-c2cccc(C)c2)c(-c2ccnc(NCc3ccccc3)c2)s1,%Inh,DAPK1,2%
same,%Inh,DAPK2,10%
same,%Inh,DAPK3,0%
same,%Inh,DCAMKL1,10%
same,%Inh,DCAMKL2,8%
same,%Inh,DCAMKL3,0%
same,%Inh,DDR1,14%
same,%Inh,DDR2,18%
same,%Inh,DLK,0%
same,%Inh,DMPK2,5%
same,%Inh,DMPK,0%
same,%Inh,DRAK1,2%
same,%Inh,DRAK2,16%
same,%Inh,DYRK1A,0%
same,%Inh,DYRK1B; [1],23%
same,%Inh,DYRK2,2%
same,%Inh,EGFR,0%
same,%Inh,EIF2AK1,0%
same,%Inh,EPHA1,0%
same,%Inh,EPHA2,1%
N#Cc1c(N2CCOCC2)sc(-c2ccn[nH]2)c1-c1ccc(Cl)cc1,%Inh,DAPK1,3%
same,%Inh,DAPK2,0%
same,%Inh,DAPK3,0%
same,%Inh,DCAMKL1,7%
same,%Inh,DCAMKL2,11%
same,%Inh,DCAMKL3,0%
same,%Inh,DDR1,15%
same,%Inh,DDR2,6%
same,%Inh,DLK,19%
same,%Inh,DMPK2,2%
same,%Inh,DMPK,4%
same,%Inh,DRAK1,0%
same,%Inh,DRAK2,0%
same,%Inh,DYRK1A,0%
same,%Inh,DYRK1B; [1],47%
same,%Inh,DYRK2,0%
same,%Inh,EGFR,0%
same,%Inh,EIF2AK1,0%
same,%Inh,EPHA1,1%
same,%Inh,EPHA2,0%
COc1ccc(COc2cc(-n3cnc4ccccc43)sc2C(N)=O)cc1 [GSK1024304],%Inh,DAPK1,3%
same,%Inh,DAPK2,10%
same,%Inh,DAPK3,8%
same,%Inh,DCAMKL1,0%
same,%Inh,DCAMKL2,8%
same,%Inh,DCAMKL3,0%
same,%Inh,DDR1,0%
same,%Inh,DDR2,0%
same,%Inh,DLK,25%
same,%Inh,DMPK2,7%
same,%Inh,DMPK,29%
same,%Inh,DRAK1,16%
same,%Inh,DRAK2,0%
same,%Inh,DYRK1A,16%
same,%Inh,DYRK1B; [1],12%
same,%Inh,DYRK2,12%
same,%Inh,EGFR,4%
same,%Inh,EIF2AK1,0%
same,%Inh,EPHA1,0%
same,%Inh,EPHA2,0%
